Experiment [1] addresses Tyrosine-protein kinase SYK (Homo sapiens) (UniProt P43405). Conditions: at 10 µM.
Experiment [2] concerns the target T1, Mitogen-activated protein kinase kinase kinase 7 (Homo sapiens) (UniProt O43318).
T1 sequence (whole entry): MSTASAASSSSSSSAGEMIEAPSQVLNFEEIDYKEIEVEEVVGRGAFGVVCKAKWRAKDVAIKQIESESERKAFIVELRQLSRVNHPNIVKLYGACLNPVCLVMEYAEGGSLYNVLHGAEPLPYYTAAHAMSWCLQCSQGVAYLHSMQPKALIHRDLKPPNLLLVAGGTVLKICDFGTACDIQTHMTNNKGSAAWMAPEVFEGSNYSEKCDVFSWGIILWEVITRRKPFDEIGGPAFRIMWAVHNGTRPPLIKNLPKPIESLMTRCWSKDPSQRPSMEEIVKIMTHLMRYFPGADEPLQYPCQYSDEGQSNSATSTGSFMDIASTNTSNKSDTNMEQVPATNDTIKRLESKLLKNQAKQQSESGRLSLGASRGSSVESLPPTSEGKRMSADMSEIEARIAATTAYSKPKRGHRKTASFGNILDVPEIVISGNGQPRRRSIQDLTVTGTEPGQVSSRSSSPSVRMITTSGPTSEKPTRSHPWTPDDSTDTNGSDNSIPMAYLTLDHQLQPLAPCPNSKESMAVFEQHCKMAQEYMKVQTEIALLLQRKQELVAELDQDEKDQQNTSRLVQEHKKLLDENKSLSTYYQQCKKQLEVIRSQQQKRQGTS
Conditions: at 10 µM.

Experiment [3] has as its target T2, Serine/threonine-protein kinase TAO1 (Homo sapiens) (UniProt Q7L7X3).
T2 sequence (whole entry): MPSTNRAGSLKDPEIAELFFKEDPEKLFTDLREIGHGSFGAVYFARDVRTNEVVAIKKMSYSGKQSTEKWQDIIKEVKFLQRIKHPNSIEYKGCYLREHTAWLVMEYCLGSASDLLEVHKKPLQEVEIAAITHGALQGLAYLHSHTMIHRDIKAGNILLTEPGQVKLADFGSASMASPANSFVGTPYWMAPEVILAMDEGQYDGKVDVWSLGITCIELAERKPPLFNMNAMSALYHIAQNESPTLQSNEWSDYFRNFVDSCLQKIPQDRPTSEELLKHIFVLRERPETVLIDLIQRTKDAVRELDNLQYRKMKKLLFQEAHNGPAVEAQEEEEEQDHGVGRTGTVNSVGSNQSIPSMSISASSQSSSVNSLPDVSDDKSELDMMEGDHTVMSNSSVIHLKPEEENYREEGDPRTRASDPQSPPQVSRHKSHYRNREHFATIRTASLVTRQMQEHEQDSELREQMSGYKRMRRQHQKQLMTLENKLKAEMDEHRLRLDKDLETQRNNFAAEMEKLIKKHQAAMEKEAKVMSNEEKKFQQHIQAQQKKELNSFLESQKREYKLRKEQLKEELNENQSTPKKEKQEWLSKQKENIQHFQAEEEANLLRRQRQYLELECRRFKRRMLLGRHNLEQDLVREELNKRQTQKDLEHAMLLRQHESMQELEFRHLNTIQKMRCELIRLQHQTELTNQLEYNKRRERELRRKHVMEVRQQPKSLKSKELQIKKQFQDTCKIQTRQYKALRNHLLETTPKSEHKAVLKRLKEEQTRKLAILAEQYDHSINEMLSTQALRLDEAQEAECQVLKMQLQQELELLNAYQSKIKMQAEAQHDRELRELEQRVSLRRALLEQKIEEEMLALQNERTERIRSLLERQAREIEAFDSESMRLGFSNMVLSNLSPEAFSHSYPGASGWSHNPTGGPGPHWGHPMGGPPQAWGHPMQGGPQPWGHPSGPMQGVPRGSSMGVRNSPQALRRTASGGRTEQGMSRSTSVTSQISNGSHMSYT
As to conditions: at 1 µM.

Experiment [4] addresses T2, Serine/threonine-protein kinase TAO1 (Homo sapiens). Conditions: at 10 µM.
Experiment [5] addresses T3, Serine/threonine-protein kinase TAO2 (Homo sapiens) (UniProt Q9UL54).
T3 sequence (whole entry): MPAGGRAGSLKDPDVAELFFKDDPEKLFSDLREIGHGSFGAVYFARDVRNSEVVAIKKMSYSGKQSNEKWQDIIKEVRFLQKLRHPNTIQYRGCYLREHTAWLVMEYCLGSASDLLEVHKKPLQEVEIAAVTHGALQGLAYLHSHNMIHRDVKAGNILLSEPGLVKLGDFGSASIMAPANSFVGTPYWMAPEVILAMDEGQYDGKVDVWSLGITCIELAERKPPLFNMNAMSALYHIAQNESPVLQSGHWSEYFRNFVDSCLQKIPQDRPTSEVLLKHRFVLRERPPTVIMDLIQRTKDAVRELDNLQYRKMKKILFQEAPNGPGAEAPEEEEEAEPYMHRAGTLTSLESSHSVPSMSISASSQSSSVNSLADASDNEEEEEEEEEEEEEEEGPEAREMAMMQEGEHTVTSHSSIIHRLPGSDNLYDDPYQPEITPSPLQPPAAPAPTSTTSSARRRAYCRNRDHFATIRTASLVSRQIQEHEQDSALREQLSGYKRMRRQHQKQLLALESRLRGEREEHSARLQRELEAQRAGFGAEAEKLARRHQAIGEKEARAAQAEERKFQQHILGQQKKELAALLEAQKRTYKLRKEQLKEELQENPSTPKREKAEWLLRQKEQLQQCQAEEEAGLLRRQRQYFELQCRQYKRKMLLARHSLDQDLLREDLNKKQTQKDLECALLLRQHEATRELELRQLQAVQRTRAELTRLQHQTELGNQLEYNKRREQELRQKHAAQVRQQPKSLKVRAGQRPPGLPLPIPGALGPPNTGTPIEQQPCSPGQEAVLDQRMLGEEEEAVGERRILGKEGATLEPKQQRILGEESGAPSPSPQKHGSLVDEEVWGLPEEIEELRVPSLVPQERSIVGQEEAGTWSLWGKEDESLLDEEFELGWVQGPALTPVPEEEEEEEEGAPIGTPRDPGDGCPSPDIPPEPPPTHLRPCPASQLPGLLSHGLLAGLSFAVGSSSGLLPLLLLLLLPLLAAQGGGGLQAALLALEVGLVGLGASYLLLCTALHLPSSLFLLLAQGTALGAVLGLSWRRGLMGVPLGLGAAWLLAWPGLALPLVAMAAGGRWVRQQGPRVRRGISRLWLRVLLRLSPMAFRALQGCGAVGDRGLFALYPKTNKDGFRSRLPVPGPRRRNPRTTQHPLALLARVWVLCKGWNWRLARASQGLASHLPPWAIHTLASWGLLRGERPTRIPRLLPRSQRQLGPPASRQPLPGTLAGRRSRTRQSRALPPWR
As to conditions: at 1 µM.

Experiment [6] addresses T3, Serine/threonine-protein kinase TAO2 (Homo sapiens). Conditions: at 10 µM.
Experiment [7] addresses T4, Serine/threonine-protein kinase TAO3 (Homo sapiens) (UniProt Q9H2K8).
T4 sequence (whole entry): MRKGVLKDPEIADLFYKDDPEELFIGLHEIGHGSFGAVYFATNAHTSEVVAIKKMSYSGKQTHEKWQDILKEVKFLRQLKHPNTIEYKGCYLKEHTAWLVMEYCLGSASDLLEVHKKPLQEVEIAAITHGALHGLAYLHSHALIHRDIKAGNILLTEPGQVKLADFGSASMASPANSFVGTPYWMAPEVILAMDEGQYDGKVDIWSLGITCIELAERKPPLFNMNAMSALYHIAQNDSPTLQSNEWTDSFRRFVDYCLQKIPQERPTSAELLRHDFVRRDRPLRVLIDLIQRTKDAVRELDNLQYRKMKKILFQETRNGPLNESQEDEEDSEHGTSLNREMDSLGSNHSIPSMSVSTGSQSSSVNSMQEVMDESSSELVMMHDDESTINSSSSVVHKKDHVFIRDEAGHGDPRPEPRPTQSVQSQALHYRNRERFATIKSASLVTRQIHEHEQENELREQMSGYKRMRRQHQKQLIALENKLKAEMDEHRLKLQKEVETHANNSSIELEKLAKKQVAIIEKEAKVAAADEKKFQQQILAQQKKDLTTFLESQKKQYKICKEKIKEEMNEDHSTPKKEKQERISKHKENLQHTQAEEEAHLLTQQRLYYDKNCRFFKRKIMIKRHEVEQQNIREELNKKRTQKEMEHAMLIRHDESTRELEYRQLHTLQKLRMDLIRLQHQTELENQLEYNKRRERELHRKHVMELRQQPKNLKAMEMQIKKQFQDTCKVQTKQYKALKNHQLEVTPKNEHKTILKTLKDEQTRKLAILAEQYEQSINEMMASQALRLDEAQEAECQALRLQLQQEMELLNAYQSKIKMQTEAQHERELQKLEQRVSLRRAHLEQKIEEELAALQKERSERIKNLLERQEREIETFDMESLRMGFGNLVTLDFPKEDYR
Conditions: at 1 µM.

Experiment [8] concerns the target T4, Serine/threonine-protein kinase TAO3 (Homo sapiens). Conditions: at 10 µM.
Experiment [9] has as its target T5, Serine/threonine-protein kinase TBK1 (Homo sapiens) (UniProt Q9UHD2).
T5 sequence (whole entry): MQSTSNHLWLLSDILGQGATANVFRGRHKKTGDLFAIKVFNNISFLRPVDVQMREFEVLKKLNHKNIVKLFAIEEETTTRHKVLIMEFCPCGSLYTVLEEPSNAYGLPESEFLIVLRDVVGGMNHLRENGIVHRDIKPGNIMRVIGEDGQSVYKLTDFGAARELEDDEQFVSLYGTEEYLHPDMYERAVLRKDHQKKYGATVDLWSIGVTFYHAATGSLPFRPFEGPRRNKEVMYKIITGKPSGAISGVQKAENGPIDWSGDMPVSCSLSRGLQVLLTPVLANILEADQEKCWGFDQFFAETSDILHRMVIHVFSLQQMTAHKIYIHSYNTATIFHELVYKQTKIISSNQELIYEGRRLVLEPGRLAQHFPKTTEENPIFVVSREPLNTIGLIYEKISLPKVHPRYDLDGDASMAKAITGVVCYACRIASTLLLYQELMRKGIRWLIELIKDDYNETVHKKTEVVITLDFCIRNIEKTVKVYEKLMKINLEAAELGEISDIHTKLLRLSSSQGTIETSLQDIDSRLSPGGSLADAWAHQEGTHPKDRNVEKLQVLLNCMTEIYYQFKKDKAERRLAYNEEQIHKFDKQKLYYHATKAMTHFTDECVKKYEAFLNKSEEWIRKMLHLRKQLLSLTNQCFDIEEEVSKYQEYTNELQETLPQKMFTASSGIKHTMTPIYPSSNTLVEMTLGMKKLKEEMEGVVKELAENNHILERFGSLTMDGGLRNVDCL
As to conditions: at 1 µM.

In the case of `CCCCc1c(-c2ccc(OC)cc2)[nH]c2nccnc12`, the residual activity in experiment [1] amounted to 39%; in experiment [2], 86%; in experiment [3], 48%; in experiment [4], 48%; in experiment [5], 64%; in [6], 82%. The values for the residual activity in experiment [7], in [8] and in [9] were 81%, 90% and 61%, respectively.

These data come from ChEMBL document CHEMBL2218924, “A broad activity screen in support of a chemogenomic map for kinase signalling research and drug discovery” (Biochem J, 2013).
